Potency and affinity values are given separately.
What follows are molecules tested on Cryptococcus neoformans. Settings: Concentration 20 uM; ASSAY_TEST Inhibition of Fungal Growth; detection method Resazurin; Absorption (OD600-OD570); plate type 384well; NBS; CORNING #3640.

Compound	Inhibition [%]
C[C@H](CCC(=O)O)[C@H]1CC[C@H]2[C@@H]3C(=O)C[C@@H]4CC(=O)CC[C@]4(C)[C@H]3CC(=O)[C@]12C [DEHYDROCHOLIC ACID]	2.23
CN1C(=O)CN=C(c2ccccc2)c2cc(Cl)ccc21 [DIAZEPAM]	-1.5
Brc1c(NC2=NCCN2)ccc2nccnc12 [BRIMONIDINE]	-1.44
CC(C)NCC(O)COc1cccc2[nH]ccc12 (centres undefined) [PINDOLOL]	-9.82
Cc1c(O)c(=O)ccn1C [DEFERIPRONE]	-5.92
C[C@]12CC[C@H](O)CC1=CC[C@@H]1[C@@H]2CC[C@@]2(C)[C@H]1CC[C@]2(C)O [METHANDRIOL]	2.63
CC(COc1ccccc1)N(CCCl)Cc1ccccc1.Cl (centres undefined) [PHENOXYBENZAMINE HYDROCHLORIDE]	-10.83
Br.COc1ccc2c3c1O[C@H]1C[C@@H](O)C=C[C@@]31CCN(C)C2 [GALANTAMINE HYDROBROMIDE]	-5.72
CC[C@@H]1/C=C/C=C/C[C@H](C)[C@@H](O)[C@](C)(O)C(=O)[C@H](C)[C@@H](O)[C@H](C)C(=O)[C@H](C)[C@@H](O)[C@H](C)/C=C/C(=O)O[C@H]2[C@@H](C)[C@@H](CC1)O[C@@]1(CC[C@@H](C)[C@@H](C[C@H](C)O)O1)[C@@H]2C	-9.53
Cl.N=C(N)NC(=O)c1nc(Cl)c(N)nc1N.O.O [AMILORIDE HYDROCHLORIDE]	-6.3
COc1ccc2[nH]cc(C3=CCNCC3)c2c1.COc1ccc2[nH]cc(C3=CCNCC3)c2c1.O=C(O)CCC(=O)O	-20.08
Cl.O.Oc1cc2c(cc1O)[C@H]1c3ccccc3CN[C@@H]1CC2	-4.18
O=C1CN=C(c2ccccc2)c2cc([N+](=O)[O-])ccc2N1 [NITRAZEPAM]	1.38
CC(C)CC(N(C)C)C1(c2ccc(Cl)cc2)CCC1 (centres undefined) [SIBUTRAMINE]	1.52
COC(=O)C1=C(C)NC(C)=C(C(=O)OC)C1c1ccccc1[N+](=O)[O-] [NIFEDIPINE]	-4.99
CC(O)(CS(=O)(=O)c1ccc(F)cc1)C(=O)Nc1ccc(C#N)c(C(F)(F)F)c1 (centres undefined) [BICALUTAMIDE]	-5.03
CN1[C@@H](CC(=O)c2ccccc2)CCC[C@H]1C[C@H](O)c1ccccc1.Cl [LOBELINE HYDROCHLORIDE]	-5.47

Compound	Inhibition [%]
COc1ccc(CCN)cc1OC	-1.54
CN1CC[C@@]23CCCC[C@@H]2[C@@H]1Cc1ccc(O)cc13.O=C(O)C(O)C(O)C(=O)O	-5.99
Br.Br.CN1CC[C@]2(c3cccc(O)c3)Cc3nc4ccccc4cc3C[C@H]2C1.O	2.37
CN1[C@@H]2CC[C@H]1C[C@@H](OC(=O)c1c[nH]c3ccccc13)C2.Cl	-7.07
Fc1ccc([C@@H]2CCNC[C@H]2COc2ccc3c(c2)OCO3)cc1.O=C(O)/C=C\C(=O)O	-6.92
CN(C)C(=O)C(CCN1CCC(O)(c2ccc(Cl)cc2)CC1)(c1ccccc1)c1ccccc1.Cl [LOPERAMIDE HYDROCHLORIDE]	-15.04
C[C@]12CC[C@H]3[C@@H](CCC4=CC(=O)CC[C@@H]43)[C@@H]1CC[C@@H]2O [NANDROLONE]	-1.13
C[C@]12CCC(=O)C[C@@H]1CC[C@@H]1[C@@H]2CC[C@@]2(C)[C@H]1CC[C@]2(C)O [MESTANOLONE]	4.57
CC(=O)[C@H]1CC[C@H]2[C@@H]3CCC4=CC(=O)CC[C@]4(C)[C@H]3CC[C@]12C [PROGESTERONE]	-1.48
CN1CCN(C(=O)O[C@H]2c3nccnc3C(=O)N2c2ccc(Cl)cn2)CC1 [ESZOPICLONE]	4.31
c1ccc(Cn2ccnc2)cc1	0.79
Cc1c(OCC(F)(F)F)ccnc1C[S+]([O-])c1nc2ccccc2[nH]1 (centres undefined) [LANSOPRAZOLE]	-23.82
COc1cc(-c2ccc(=O)[nH]n2)ccc1OC(F)F [ZARDAVERINE]	1.74
Cl.NCC(O)c1ccc(O)c(O)c1 (centres undefined)	-2.98
COc1cc(CNC(=O)CCCC/C=C\C(C)C)ccc1O [ZUCAPSAICIN]	-5.9
c1ccc2c(c1)Nc1ccccc1S2 [PHENOTHIAZINE]	6.01
CN(C)CCc1c[nH]c2ccc(C[C@H]3COC(=O)N3)cc12 [ZOLMITRIPTAN]	0.25

Source: ChEMBL document CHEMBL4513141, “CO-ADD screening of NIH (USA) - Clinical Collection” (2021)
